# Rows were chosen to be rich in hits. Some 9.2% of all compounds tested hit in one or more screens of this group.
# ELG1 DNA repair – ELG1-dependent DNA repair inhibition. HEK293T ELG1-luciferase reporter, luminescence, 16 h; DNA damage induced by 5-fluorouridine. Potency, µM (top dose mostly 46.1 µM), hits mostly inhibitors. actives 2.3% (n = 330,000); also: nearly all actives have a fitted effect of over 55% in size
#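 Overnight (16 hr) co-exposure of 2,000 cells/well to 5-fluorouridine and compound at 37 °C preceded detection. Luciferase was quantified via ONE-Glo luminescence; loss of signal denotes inhibition.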
# SMN2 splice up – increases expression of the SMN2 splice variant; HEK293 SMN2-luciferase splicing reporter, luminescence, 30-36 h; Potency, µM (doses to about 46.1 µM), usual class: activators; actives 2.8% (n = 210,000); also: nearly all actives have a fitted effect of over 55% in size
#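 qHTS luciferase splicing reporter: luminescence rises when SMN2 exon 7 is included in transfected HEK293 cells. Compound exposure lasted 30-36 h at 37C, with 4.5 mM final sodium butyrate as control, followed by a ONE-Glo read.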
# NPC1 promoter act – NPC1 promoter activation; Huh7 NPC1 promoter luciferase reporter, 24 h; Potency, µM (doses to about 9.22 µM), most hits filed as activators; actives 2.4% (n = 320,000); also: nearly all actives have a fitted effect of over 60% in size
#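 Huh7 cells stably carrying NPC1 promoter–luciferase, plated in Opti-MEM with 10% FBS for 2 h, were exposed to compound in DMSO for 24 h at 37 °C; luciferase reagent was added for 10 min and luminescence read.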
# Rab9 promoter act – Rab9 promoter activation. Huh7 Rab9 promoter-luciferase reporter, luminescence, 24 h. Potency, µM (series often up to 9.22 µM), usual class: activators. actives 2.8% (n = 320,000). AID 485297; also: nearly all actives have a fitted effect of over 60% in size
#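 Huh7 reporter line, Rab9 promoter upstream of luciferase. Compound exposure 24 h at 37 °C in reduced-serum medium with 10% FBS. Read-out: luminescence.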
# FLuc counter – counter-screen for miR-21 project: firefly luciferase inhibitors or activators. P08659. purified FLuc, Km substrates, luminescence inhibition. Potency, µM (highest dose often 57.5 µM), hits mostly inhibitors. actives 6.9% (n = 360,000). AID 588342; also: nearly all actives have a fitted effect of over 55% in size
# Target sequence (P08659 whole entry, looked up): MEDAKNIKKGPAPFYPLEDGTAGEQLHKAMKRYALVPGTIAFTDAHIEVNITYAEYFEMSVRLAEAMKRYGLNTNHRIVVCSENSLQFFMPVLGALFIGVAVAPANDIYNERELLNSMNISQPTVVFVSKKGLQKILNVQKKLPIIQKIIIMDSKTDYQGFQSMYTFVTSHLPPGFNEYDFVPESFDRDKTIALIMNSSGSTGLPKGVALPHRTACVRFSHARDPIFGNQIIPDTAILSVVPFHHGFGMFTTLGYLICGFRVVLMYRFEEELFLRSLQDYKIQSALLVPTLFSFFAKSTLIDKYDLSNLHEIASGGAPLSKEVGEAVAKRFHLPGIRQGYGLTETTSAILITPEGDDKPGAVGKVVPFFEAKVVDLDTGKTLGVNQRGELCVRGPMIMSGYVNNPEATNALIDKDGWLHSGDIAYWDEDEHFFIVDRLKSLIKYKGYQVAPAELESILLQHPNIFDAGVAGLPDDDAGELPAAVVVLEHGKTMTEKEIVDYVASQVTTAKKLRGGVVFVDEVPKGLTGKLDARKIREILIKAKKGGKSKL
#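 Biochemical qHTS of compounds, final roughly 60 µM downward over six points, against 10 nM purified firefly luciferase using Km concentrations of substrates (10 uM D-luciferin, 10 uM ATP) in Tris acetate pH 7.5 buffer; luminescence output.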
# ELG1 genotox – induces genotoxicity in HEK293T cells with luciferase-tagged ELG1 | HEK293T ELG1-luciferase reporter, luminescence, 16 h | Potency, µM (doses to about 46 µM), hits mostly activators | actives 1.3% (n = 330,000) | AID 504466; also: nearly all actives have a fitted effect of over 60% in size
#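 Cells (2,000/well) expressing the ELG1-luciferase fusion are dosed by pin tool and kept 16 hr at 37 °C, 5% CO2. Signal comes from ONE-Glo luciferase reagent after 30 min at room temperature.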
# A number is an active result; . = inactive; ? = inconclusive; / = no result given; [ ] = dose if it differs, or a comment. Calls follow the shape of the dose curve; as a rule, active = well fitted curve in the direction sought with a large enough effect; inconclusive = small, poorly fitted or top-dose-only effect, or another doubt; inactive = no such curve, though single readings can be large; an effect the other way counts as inactive or inconclusive.
SMILES,ELG1 DNA repair,SMN2 splice up,NPC1 promoter act,Rab9 promoter act,FLuc counter,ELG1 genotox
COCCn1ccc2c(OCC(=O)Nc3cccc(OC)c3)cccc2c1=O,/,/,/,/,.,/
O=C(Nc1cccc(-c2ccc3nncn3n2)c1)C(F)(F)F,.,/,.,.,.,.
S=C(N/N=C/c1ccccc1)N1CCOCC1,?,.,.,.,24µM,.
COCCn1c(CCC(=O)Nc2ccc(C)c(Cl)c2)nc2cccnc21,/,.,/,/,.,/
Cc1ccc2c(c1)nnn2C1CCN(C(=O)C23CC4CC(CC(C4)C2)C3)CC1,23µM,.,.,.,.,.
CN(C)c1ccc(/C=N\NC(=O)c2ccc(Cn3cc(Cl)cn3)cc2)cc1,?,.,.,.,12µM,.
COc1cccc(CC(=O)Nn2c(C)nc3ccccc3c2=O)c1,?,.,.,.,.,.
N=c1n(CC(=O)c2cccs2)c2ccccc2n1Cc1ccccc1,7.3µM,/,.,.,.,.
CCN(C(=O)COc1cc(=O)n(CC)c2ccccc12)c1cc(Cl)ccc1OC,21µM,.,.,.,.,.
Cc1nc(NC(=O)c2ccccc2)sc1-c1csc(Nc2ccc(F)cc2)n1,?,.,.,.,7.6µM,.
Cc1cc(NC(=O)NC(=O)c2cccc(OC(F)(F)C(F)F)c2)n[nH]1,?,5.62µM,2.51µM,2.24µM,.,?
CCN(C[C@H]1N[C@@](C)(C(=O)OC)[C@H]2C(=O)N(Cc3ccccc3)C(=O)[C@@H]12)C(=O)c1ccc(C(C)(C)C)cc1,10µM,/,/,/,/,.
Cc1cccc(N2CCN(C(=O)CNC(=O)Cc3ccccc3)CC2)c1C,?,/,/,/,/,.
COc1ccc(-c2ccc(-c3noc(-c4ccccc4F)n3)c(OC)n2)cc1,.,.,.,.,.,.
CC(=O)c1ccc(NC(=O)C2CC(=O)N(Cc3ccccc3)C2)cc1 (stereo not drawn),?,?,?,?,9.5µM,18µM
Cc1cccc(NC(=O)c2cc(NC(=O)c3ccco3)ccc2Cl)n1,12µM,.,.,.,?,.
CCOc1ccc(NC(=O)c2cccnc2C(=O)O)cc1,?,.,.,.,?,.
Cn1c(=O)c(-c2cc(Br)ccc2N)nc2ccccc21,?,.,.,?,24µM,?
CCCOc1ccc(C(=O)Nc2ccc(NC(=O)c3ccccc3)c(C)c2)cc1,/,.,/,/,.,/
CC(CCc1ccco1)NC(=O)c1cc2c(-c3ccccc3F)nn(C)c2s1 (stereo not drawn),16.4µM,.,.,.,.,.
O=C(O)c1ccc(N2CCN(Cc3ccc4c(c3)OCO4)CC2)c([N+](=O)[O-])c1,.,/,.,.[1.84 µM],.,.
COc1cc(C(=O)N2CC(=O)Nc3ccc(C)cc3C2c2ccc(F)cc2)cc(OC)c1OC (stereo not drawn),/,.,/,/,.,/
O=C(c1cc(-c2cccc(O)c2)on1)N1CCCCCC1,?,/,?,.,8.5µM,13µM
O=C(Nc1ccccc1F)C(=O)Nc1cccc2ccccc12,?,/,?,2.8µM,?,?
CCOCC(=O)Nc1nnc(C2CCCCC2)s1,?,13µM,?,?,?,?
SMILES,ELG1 DNA repair,SMN2 splice up,NPC1 promoter act,Rab9 promoter act,FLuc counter,ELG1 genotox
CCOC(=O)c1ccc(N2Cc3ccccc3C2=N)cc1,?,.,.,.,?,?
Cc1nn(-c2nnc(NCc3ccccc3)nn2)c(C)c1Br,?,/,.,?,21µM,?
N=C1/C(=C\c2ccc(OC(=O)c3ccco3)cc2)C(=O)N=C2SC=NN12,.,?,.,.,15µM,.
Cn1ccsc1=NC(=O)c1ccccc1F,?,.,.,.,.,.
COc1ccc(-c2cccc(-c3cc(=O)oc4cc(OC)cc(OC)c34)c2)cc1,?,/,/,/,/,.
COc1ccc2[nH]c3c(c2c1)CCN1C(=O)C(CC(=O)NCCCn2ccnc2)C[C@H](C(=O)N2CCOCC2)[C@@]31C (stereo partly drawn),?,/,/,/,/,.
CCCc1nnc(NC(=O)c2cc3ccccc3o2)s1,?,/,3.5µM,4µM,13µM,.
CSc1ncccc1C(=O)OCC(=O)NC(N)=O,.,.,.,.,.,.
N#Cc1ccc(C(=O)OCC(=O)Nc2cccnc2Cl)cc1,.,/,.,.,/,.
O=C(Nc1cccc(F)c1)C1CCCN(C(=O)c2ccc(Cl)cc2)C1 (stereo not drawn),.,/,.,.,.,.
CC1CC1c1ccc(/C=C(\C#N)C(=O)Nc2ccc(Cl)cc2)o1 (stereo not drawn),?,8.91µM,3.55µM,3.55µM,4.78µM,?
CC(=O)Nc1ccc(S(=O)(=O)Nc2nc(C)nc3sc(C)c(C)c23)cc1,.,/,/,/,/,.
COC(=O)c1cccc(NC(N)=S)c1,.,.,.,.,.,.
CCOC(=O)CCCCCC(=O)Nc1ccc2c(c1)C(=O)N([C@H](C)CO)C[C@@H](C)[C@H](CN(C)Cc1ccc3c(c1)OCO3)O2,?,/,/,/,/,.
NC(=O)c1cc2ccc(O)cc2oc1=NCc1ccccc1,9.2µM,.,.,.,.,.
COc1cc(C)ccc1NC(=O)Cc1csc(NC(=O)Nc2ccccc2OC)n1,?,/,.,.,.,.
COc1ccc(NC(=O)CC2C(=O)N(c3ccc(C)cc3)C(=O)N2CCc2ccccc2)cc1 (stereo not drawn),/,.,/,/,.,/
COc1ccc(-c2noc(CSc3nnc(C)n3-c3ccc(C)c(C)c3)n2)c(OC)c1,/,.,/,/,.,/
Nc1ccccc1C#CC(=O)c1ccccc1,.,/,.,.,6µM,.
O=C(O/N=C1\CCCc2ccccc21)c1cccc(Cl)c1,.,.,.,.,3µM,.
COc1ccccc1NC(=O)CSc1nnnn1-c1ccccc1F,.,/,.,.,.,.
c1ccn2cc(-c3ccc4c(c3)OCO4)cc2c1,?,13µM,?,3.2µM,3.4µM,?
O=C(O)CCC(=O)Nc1ccccc1C(=O)NCCc1ccccc1,?,?,?,?,19µM,?
NC(=O)c1ccccc1NC(=O)CN1CCCCCC1,.,/,.,.,.,.
CCCc1nnc(NC(=O)c2cc3ccccc3oc2=O)s1,?,.,.,.,.[2.3 µM],.
SMILES,ELG1 DNA repair,SMN2 splice up,NPC1 promoter act,Rab9 promoter act,FLuc counter,ELG1 genotox
CC#CCN1c2ccccc2[C@]23C[C@@H](C(=O)OC)N(C(=O)c4cccs4)C2=NC(C(=O)OC)=C(C(=O)OC)[C@H]13,/,.[9.22 µM],/,/,/,/
Cc1ccc(-n2cc(CNCCN3CCOC3=O)c(-c3ccc(F)cc3)n2)cc1,?,/,.,.,7.57µM,.
COc1cc(-c2ccc3c(=O)c4ccccc4sc3c2)cc(OC)c1OC,.,/,/,/,/,.
COC(=O)/C(=C\c1cc(OC)c(OC)c(OC)c1)c1nc2ccccc2[nH]1,?,.,.,.,?,.
Cc1nn(-c2ccccc2)c(C)c1/C=N/NC(=O)c1cccs1,?,17.8µM,?,?,8.49µM,?
Cc1cccc(NC(=O)c2ccoc2C)n1,?,18µM,.,.,?,?

# Screening results (PubChem)
